Inconclusive results are not listed. Active and inactive are the calls of the source. Rule for the calls, unless noted: active = hit-call score of the fitted dose curve at least 0.9, where 1 is the maximum; inactive = score below 0.9.
Assays:
[1] = ATG_TAL_CIS: Attagene CIS-FACTORIAL HepG2 Assay for human TAL Basal Promoter (AID 2282966); settings: HepG2 Attagene cis-factorial TAL promoter reporter; actives raise or lower the signal;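 note: background control endpoint measuring basal TAL promoter reporter mRNA not a specific factor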
Method in brief: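 Readout: reporter mRNA, fluorescence by CE. System: HepG2, transient multi-reporter transfection, endogenous TF activity. Exposure: 24 h. Analysis: bidirectional, DMSO-normalized; background control.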

[2] = ATG_TGFb_CIS: Attagene CIS-FACTORIAL HepG2 Assay for human Transforming Growth Factor (TGF) (AID 2282967); settings: HepG2 Attagene CIS TGFb reporter, mRNA transcription; actives raise or lower the signal
Method in brief: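 Multiplexed cis-reporter HepG2 system, 24 h treatment; mRNA induction read by fluorescence after RT-PCR and CE; DMSO negative control, bidirectional curve fitting.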

[3] = ATG_VDRE_CIS: Attagene CIS-FACTORIAL HepG2 Assay for human Vitamin D Receptor Element (VDRE) (AID 2282968); settings: HepG2 VDRE cis-reporter transcription, actives raise or lower the signal
Method in brief: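 Cell-based multiplexed reporter format in human liver HepG2 cells, 24 h post-dose. Fluorescence from capillary electrophoresis of reporter cDNA gives the signal, with DMSO as negative control and baseline.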

[4] = target: Nuclear receptor subfamily 1 group I member 3 (Homo sapiens) (UniProt Q14994); assay: ATG_CAR_TRANS: Attagene TRANS-FACTORIAL HepG2 Assay for human Constitutive Androstane Receptor (CAR) (AID 2282969; active = hit-call score of the fitted dose curve at least 0.9, where 1 is the maximum;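 note: activators raise reporter mRNA above DMSO so AC50 marks induction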); settings: HepG2 Attagene TRANS-FACTORIAL CAR reporter
Method in brief: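 HepG2 cells transiently transfected with GAL4-UAS reporter units; TRANS format reads activity of exogenous chimeric NR-Gal4 protein. After 24 h dosing, reporter mRNA quantified by RT-PCR, 6-FAM labelling and capillary electrophoresis; gain of signal fitted against DMSO.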

[5] = target: X-box-binding protein 1 (Homo sapiens) (UniProt P17861); assay: ATG_Xbp1_CIS: Attagene CIS-FACTORIAL HepG2 Assay for human X-box Binding Protein 1 (XBP1) (AID 2282972); settings: HepG2 XBP1 cis-element reporter, Attagene multiplex; actives raise or lower the signal
Method in brief: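 HepG2 cells transiently transfected with cis-regulated multiple reporter transcription units; endogenous transcription factor activity measured 24 hours after chemical dosing. Reporter mRNA quantified by RT-PCR, 6-FAM primer extension, HpaI digestion and capillary electrophoresis; bidirectional fitting versus DMSO.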

[6] = ATG_M_19_TRANS: Attagene TRANS-FACTORIAL HepG2 Assay for M19 Transcription Factor (Internal Marker) (AID 2282974; active = hit-call score of the fitted dose curve at least 0.9, where 1 is the maximum); settings: HepG2 Attagene TRANS-FACTORIAL M19 internal marker reporter
Method in brief: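 HepG2 transiently transfected with GAL4-UAS multiplex reporter constructs, exposed 24 h; reporter RNA quantified by RT-PCR, 6-FAM labeling, HpaI digestion and capillary electrophoresis; internal background marker fitted upward versus DMSO.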

[7] = target: Oxysterols receptor LXR-beta (Homo sapiens) (UniProt P55055); assay: ATG_LXRb_TRANS: Attagene TRANS-FACTORIAL HepG2 Assay for human Liver X Receptor beta (LXRb) (AID 2282981; active = hit-call score of the fitted dose curve at least 0.9, where 1 is the maximum); settings: HepG2 Attagene TRANS GAL4-LXRb reporter, mRNA
Method in brief: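 Gain-of-signal mRNA reporter endpoint, DMSO as negative control. Transiently transfected HepG2 cells carrying the NR-Gal4 chimera and GAL4-UAS reporter units were treated 24 h; transcripts quantified by RT-PCR and capillary electrophoresis fluorescence.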

[8] = ATG_M_06_TRANS: Attagene TRANS-FACTORIAL HepG2 Assay for M06 Transcription Factor (Internal Marker) (AID 2282983; active = hit-call score of the fitted dose curve at least 0.9, where 1 is the maximum); settings: HepG2 Attagene TRANS M06 internal marker reporter
Method in brief: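 Measured by capillary electrophoresis of fluorescently labelled RT-PCR products, this endpoint reflects reporter mRNA in HepG2 cells harbouring exogenous NR-GAL4 reporter constructs after 24 h exposure, with DMSO as baseline.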

[9] = ATG_M_32_TRANS: Attagene TRANS-FACTORIAL HepG2 Assay for M32 Transcription Factor (Internal Marker) (AID 2282984; active = hit-call score of the fitted dose curve at least 0.9, where 1 is the maximum;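 note: transcript level of a background control reporter unit measured by RT-PCR and capillary electrophoresis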); settings: HepG2 Attagene TRANS M32 internal marker reporter
Method in brief: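 Capillary electrophoresis of 6-FAM-labelled reporter fragments gives the signal; data fitted for gain over DMSO negative control. Source: HepG2 cells bearing transient multiple reporter transcription units, 24 h exposure.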

[10] = target: Transcriptional activator Myb (Homo sapiens) (UniProt P10242); assay: ATG_Myb_CIS: Attagene CIS-FACTORIAL HepG2 Assay for human Myeloblastosis (Myb) Proto-Oncogene Transcription Factor (AID 2282986); settings: HepG2 Attagene CIS-FACTORIAL Myb reporter transcription; actives raise or lower the signal
Method in brief: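 Transiently transfected HepG2 cells carrying a multiplexed cis-promoter reporter set report endogenous Myb activity after 24 h compound exposure. Reporter mRNA is read by RT-PCR with capillary electrophoresis of fluorescent products, fitted bidirectionally against DMSO.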

[11] = target: Nuclear respiratory factor 1 (Homo sapiens) (UniProt Q16656); assay: ATG_NRF1_CIS: Attagene CIS-FACTORIAL HepG2 Assay for human Nuclear Respiratory Factor 1 (NRF1) Orphan Gene (AID 2282987); settings: HepG2 NRF1 cis-element reporter, Attagene multiplex; actives raise or lower the signal
Method in brief: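 HepG2 cells transiently transfected with multiple cis-regulated reporter units, exposed 24 h. Reporter mRNAs measured by RT-PCR, fluorescent labelling, HpaI digestion and capillary electrophoresis; bidirectional fitting against DMSO.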

[12] = ATG_GAL4_TRANS: Attagene TRANS-FACTORIAL HepG2 Assay for GAL4 (Internal Marker) (AID 2282976; active = hit-call score of the fitted dose curve at least 0.9, where 1 is the maximum); settings: HepG2 Attagene TRANS GAL4 internal marker reporter
Method in brief: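 Fluorescence from capillary electrophoresis of labelled RT-PCR products quantifies reporter mRNA induction after 24 h dosing of HepG2 cells carrying transfected GAL4-UAS reporter transcription units. Vehicle DMSO serves as baseline.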

[13] = target: Estrogen receptor (Homo sapiens) (UniProt P03372); assay: ATG_ERa_TRANS: Attagene TRANS-FACTORIAL HepG2 Assay for human Estrogen Receptor alpha (ERa) (AID 2282970; active = hit-call score of the fitted dose curve at least 0.9, where 1 is the maximum); settings: HepG2 Attagene TRANS ERa GAL4 reporter, mRNA
Method in brief: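 Transactivation via ERa-Gal4 chimera in HepG2; 24 hour incubation; reporter mRNA detected by fluorescence RT-PCR and capillary electrophoresis.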

[14] = target: Bile acid receptor (Homo sapiens) (UniProt Q96RI1); assay: ATG_FXR_TRANS: Attagene TRANS-FACTORIAL HepG2 Assay for Farnesoid X Receptor (FXR) (AID 2282979; active = hit-call score of the fitted dose curve at least 0.9, where 1 is the maximum;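 note: hits raise reporter mRNA above DMSO so AC50 marks FXR activation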); settings: HepG2 Attagene TRANS FXR-GAL4 reporter transcription
Method in brief: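 Chimeric FXR-GAL4 activity in transiently transfected human HepG2 liver cells is scored as induction of reporter mRNA after 24 h of dosing. Detection uses RT-PCR with fluorescent labelling and capillary electrophoresis, with DMSO serving as baseline.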

[15] = target: Oxysterols receptor LXR-alpha (Homo sapiens) (UniProt Q13133); assay: ATG_LXRa_TRANS: Attagene TRANS-FACTORIAL HepG2 Assay for human Liver X Receptor alpha (LXRa) (AID 2282980; active = hit-call score of the fitted dose curve at least 0.9, where 1 is the maximum); settings: HepG2 Attagene TRANS reporter, LXRa transactivation
Method in brief: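 Transient HepG2 transfectants, 24 h dosing, RT-PCR/CE mRNA reporter quantitation; gain-of-signal vs DMSO.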

[16] = target: Hepatocyte nuclear factor 4-alpha (Homo sapiens) (UniProt P41235); assay: ATG_HNF4a_TRANS: Attagene TRANS-FACTORIAL HepG2 Assay for human Hepatocyte Nuclear Factor 4 alpha (HNF4a) (AID 2282982; active = hit-call score of the fitted dose curve at least 0.9, where 1 is the maximum); settings: HepG2 HNF4a transactivation reporter, mRNA readout
Method in brief: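 Gain-of-signal mRNA induction, relative to DMSO vehicle, was read after 24 h compound treatment of HepG2 cells bearing transfected GAL4-UAS reporters. Detection used RT-PCR, 6-FAM primer extension and capillary electrophoresis.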

[17] = target: Nuclear receptor subfamily 4 group A member 2 (Homo sapiens) (UniProt P43354); assay: ATG_NURR1_TRANS: Attagene TRANS-FACTORIAL HepG2 Assay for human Nuclear Receptor Related Protein 1 (NURR1) (AID 2282985; active = hit-call score of the fitted dose curve at least 0.9, where 1 is the maximum); settings: HepG2 Attagene TRANS reporter, mRNA readout
Method in brief: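 HepG2 / transient MRTU transfection / 24 h compound exposure / RT-PCR + CE fluorescence of reporter mRNA / gain-of-signal vs DMSO.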

[18] = target: Estrogen-related receptor gamma (Homo sapiens) (UniProt P62508); assay: ATG_ERRg_TRANS: Attagene TRANS-FACTORIAL HepG2 Assay for human Estrogen-Related Receptor gamma (ERRg) (AID 2282977; active = hit-call score of the fitted dose curve at least 0.9, where 1 is the maximum;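 note: hits increase reporter signal over DMSO so potencies reflect activators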); settings: HepG2 Attagene TRANS reporter, ERRg transactivation
Method in brief: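 HepG2 cells transiently transfected with multiplexed GAL4-UAS reporter units and chimeric NR-Gal4 constructs were exposed to test chemicals for 24 h. Reporter mRNA was measured by RT-PCR, 6-FAM primer extension, HpaI digestion and capillary electrophoresis; gain-of-signal versus DMSO.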

[19] = target: Glucocorticoid receptor (Homo sapiens) (UniProt P04150); assay: ATG_GR_TRANS: Attagene TRANS-FACTORIAL HepG2 Assay for human Glucocorticoid Receptor (GR) (AID 2282978; active = hit-call score of the fitted dose curve at least 0.9, where 1 is the maximum;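 note: activators score as hits since higher reporter transcript over DMSO is fitted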); settings: HepG2 Attagene TRANS GR reporter, mRNA transcription
Method in brief: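 HepG2 cells transiently transfected with GAL4-UAS reporter units and exogenous GR-Gal4 chimera, dosed 24 h. Reporter mRNA by RT-PCR, FAM labeling, HpaI digest and capillary electrophoresis; gain-of-signal fit versus DMSO.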

Measured: AC50

Chain of Oxysterols receptor LXR-alpha (Homo sapiens) (Q13133 whole entry, looked up): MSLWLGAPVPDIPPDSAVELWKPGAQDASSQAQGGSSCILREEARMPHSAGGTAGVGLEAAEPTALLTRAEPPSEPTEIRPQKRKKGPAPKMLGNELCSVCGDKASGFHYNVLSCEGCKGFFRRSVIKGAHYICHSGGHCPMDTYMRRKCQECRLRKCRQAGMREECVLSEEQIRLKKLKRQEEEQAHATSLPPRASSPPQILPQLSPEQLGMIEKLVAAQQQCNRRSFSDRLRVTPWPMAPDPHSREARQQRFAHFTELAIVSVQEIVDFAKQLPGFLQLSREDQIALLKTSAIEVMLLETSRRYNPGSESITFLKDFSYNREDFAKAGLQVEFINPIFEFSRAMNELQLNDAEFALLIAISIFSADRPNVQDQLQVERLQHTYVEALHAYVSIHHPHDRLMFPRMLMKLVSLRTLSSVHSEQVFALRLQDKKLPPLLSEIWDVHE
Chain of Hepatocyte nuclear factor 4-alpha (Homo sapiens) (P41235 whole entry, looked up, the tested form may be a part): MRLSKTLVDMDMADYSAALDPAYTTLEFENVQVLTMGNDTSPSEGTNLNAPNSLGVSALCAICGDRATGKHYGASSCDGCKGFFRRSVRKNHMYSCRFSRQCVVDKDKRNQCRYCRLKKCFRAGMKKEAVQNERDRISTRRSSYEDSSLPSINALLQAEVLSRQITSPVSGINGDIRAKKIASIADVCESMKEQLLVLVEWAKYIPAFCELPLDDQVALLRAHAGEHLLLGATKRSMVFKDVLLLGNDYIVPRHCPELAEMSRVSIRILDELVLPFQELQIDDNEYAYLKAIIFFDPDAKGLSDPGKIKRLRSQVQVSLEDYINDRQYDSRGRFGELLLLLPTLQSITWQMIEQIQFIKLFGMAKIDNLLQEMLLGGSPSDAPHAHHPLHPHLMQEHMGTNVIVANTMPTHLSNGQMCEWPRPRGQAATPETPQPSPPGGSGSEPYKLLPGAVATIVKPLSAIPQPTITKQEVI
Chain of Oxysterols receptor LXR-beta (Homo sapiens) (P55055 whole entry, looked up, the tested form may be a part): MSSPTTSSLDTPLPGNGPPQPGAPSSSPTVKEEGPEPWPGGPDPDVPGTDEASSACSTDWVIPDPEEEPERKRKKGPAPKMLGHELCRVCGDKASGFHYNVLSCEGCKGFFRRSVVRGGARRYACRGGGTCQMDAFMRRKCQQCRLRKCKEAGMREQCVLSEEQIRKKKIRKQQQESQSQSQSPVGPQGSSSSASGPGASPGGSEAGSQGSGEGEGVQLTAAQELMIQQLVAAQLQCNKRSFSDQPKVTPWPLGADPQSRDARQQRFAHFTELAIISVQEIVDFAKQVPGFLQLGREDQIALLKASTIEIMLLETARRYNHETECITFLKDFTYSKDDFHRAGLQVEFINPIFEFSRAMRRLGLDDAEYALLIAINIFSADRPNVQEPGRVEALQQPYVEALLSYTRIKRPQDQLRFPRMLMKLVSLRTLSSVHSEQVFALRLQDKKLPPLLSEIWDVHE
Chain of Transcriptional activator Myb (Homo sapiens) (P10242 whole entry, looked up): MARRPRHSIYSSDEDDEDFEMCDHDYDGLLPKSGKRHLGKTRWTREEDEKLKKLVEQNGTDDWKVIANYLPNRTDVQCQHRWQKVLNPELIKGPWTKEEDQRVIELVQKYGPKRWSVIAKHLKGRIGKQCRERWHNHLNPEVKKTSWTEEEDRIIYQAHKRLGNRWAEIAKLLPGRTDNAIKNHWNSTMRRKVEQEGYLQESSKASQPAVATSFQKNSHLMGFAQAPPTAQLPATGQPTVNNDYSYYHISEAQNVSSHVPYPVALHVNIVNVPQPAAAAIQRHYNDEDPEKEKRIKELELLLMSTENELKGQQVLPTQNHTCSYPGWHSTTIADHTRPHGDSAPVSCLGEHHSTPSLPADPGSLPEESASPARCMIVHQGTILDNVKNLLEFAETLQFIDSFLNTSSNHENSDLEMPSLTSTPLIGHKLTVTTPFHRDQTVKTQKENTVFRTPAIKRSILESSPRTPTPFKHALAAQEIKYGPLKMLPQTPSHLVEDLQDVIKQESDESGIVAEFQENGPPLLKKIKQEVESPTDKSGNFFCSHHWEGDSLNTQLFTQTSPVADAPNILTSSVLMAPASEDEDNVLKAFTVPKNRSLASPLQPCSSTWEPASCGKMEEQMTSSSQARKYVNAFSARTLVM
Chain of X-box-binding protein 1 (Homo sapiens) (P17861 whole entry, looked up): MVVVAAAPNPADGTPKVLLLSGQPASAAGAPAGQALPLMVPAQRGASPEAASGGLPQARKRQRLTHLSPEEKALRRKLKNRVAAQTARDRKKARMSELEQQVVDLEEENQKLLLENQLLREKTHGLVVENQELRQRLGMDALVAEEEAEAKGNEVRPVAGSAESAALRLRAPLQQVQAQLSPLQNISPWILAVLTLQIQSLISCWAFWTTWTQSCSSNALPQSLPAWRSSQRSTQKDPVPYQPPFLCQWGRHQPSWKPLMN
Chain of Nuclear receptor subfamily 1 group I member 3 (Homo sapiens) (Q14994 whole entry, looked up, the tested form may be a part): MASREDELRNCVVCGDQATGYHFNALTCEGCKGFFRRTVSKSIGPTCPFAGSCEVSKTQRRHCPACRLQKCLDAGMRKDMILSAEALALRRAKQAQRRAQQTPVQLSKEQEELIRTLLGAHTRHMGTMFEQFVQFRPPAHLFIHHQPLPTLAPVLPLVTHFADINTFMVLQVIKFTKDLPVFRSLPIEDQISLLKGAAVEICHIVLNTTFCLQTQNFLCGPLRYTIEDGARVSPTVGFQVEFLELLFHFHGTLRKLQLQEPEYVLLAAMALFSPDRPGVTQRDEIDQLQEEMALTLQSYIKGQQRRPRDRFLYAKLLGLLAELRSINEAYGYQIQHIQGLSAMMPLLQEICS
Chain of Estrogen receptor (Homo sapiens) (P03372 whole entry, looked up, the tested form may be a part): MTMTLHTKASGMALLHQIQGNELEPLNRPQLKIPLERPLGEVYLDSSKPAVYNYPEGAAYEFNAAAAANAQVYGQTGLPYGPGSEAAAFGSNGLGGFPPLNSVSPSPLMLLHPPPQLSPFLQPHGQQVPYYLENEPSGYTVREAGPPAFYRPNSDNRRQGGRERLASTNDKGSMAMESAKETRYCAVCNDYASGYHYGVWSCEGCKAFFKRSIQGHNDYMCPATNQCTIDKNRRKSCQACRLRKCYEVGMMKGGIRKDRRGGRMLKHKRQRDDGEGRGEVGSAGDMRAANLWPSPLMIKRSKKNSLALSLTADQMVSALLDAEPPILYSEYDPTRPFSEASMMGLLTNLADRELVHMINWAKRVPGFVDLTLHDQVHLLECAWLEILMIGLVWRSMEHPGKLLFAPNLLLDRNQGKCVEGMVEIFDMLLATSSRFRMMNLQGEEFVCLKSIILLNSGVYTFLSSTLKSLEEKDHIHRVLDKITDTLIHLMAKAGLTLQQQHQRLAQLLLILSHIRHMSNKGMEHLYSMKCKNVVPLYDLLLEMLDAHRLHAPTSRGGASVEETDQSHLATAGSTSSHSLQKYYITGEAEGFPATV
Chain of Nuclear receptor subfamily 4 group A member 2 (Homo sapiens) (P43354 whole entry, looked up): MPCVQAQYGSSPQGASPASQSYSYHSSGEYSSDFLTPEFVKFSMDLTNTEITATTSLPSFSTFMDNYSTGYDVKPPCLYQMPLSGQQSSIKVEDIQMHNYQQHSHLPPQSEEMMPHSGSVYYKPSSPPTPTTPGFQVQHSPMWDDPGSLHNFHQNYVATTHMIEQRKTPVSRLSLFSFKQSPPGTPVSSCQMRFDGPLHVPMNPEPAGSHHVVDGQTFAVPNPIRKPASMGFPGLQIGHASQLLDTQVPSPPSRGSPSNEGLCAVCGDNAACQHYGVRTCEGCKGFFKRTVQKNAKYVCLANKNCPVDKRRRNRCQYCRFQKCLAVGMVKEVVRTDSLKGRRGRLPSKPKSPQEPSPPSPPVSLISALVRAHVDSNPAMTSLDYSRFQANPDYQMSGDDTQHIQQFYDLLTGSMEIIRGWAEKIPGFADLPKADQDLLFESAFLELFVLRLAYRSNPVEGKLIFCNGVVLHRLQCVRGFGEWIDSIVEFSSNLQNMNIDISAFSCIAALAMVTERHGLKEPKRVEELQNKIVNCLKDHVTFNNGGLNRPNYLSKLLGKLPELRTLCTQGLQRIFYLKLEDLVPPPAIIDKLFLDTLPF
Chain of Nuclear respiratory factor 1 (Homo sapiens) (Q16656 whole entry, looked up): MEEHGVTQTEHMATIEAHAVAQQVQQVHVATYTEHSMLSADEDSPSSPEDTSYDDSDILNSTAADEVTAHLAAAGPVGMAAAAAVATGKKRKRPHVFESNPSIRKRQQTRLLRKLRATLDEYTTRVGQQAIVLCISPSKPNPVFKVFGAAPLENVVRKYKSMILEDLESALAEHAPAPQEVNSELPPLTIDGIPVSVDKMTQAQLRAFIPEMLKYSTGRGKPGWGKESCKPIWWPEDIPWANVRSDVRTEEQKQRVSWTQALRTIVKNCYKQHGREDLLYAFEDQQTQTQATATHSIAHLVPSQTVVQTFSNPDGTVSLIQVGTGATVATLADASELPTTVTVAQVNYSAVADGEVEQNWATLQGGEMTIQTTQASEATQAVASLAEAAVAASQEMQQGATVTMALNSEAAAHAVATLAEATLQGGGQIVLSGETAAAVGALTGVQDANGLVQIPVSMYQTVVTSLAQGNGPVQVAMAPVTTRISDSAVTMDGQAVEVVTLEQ
Chain of Bile acid receptor (Homo sapiens) (Q96RI1 whole entry, looked up, the tested form may be a part): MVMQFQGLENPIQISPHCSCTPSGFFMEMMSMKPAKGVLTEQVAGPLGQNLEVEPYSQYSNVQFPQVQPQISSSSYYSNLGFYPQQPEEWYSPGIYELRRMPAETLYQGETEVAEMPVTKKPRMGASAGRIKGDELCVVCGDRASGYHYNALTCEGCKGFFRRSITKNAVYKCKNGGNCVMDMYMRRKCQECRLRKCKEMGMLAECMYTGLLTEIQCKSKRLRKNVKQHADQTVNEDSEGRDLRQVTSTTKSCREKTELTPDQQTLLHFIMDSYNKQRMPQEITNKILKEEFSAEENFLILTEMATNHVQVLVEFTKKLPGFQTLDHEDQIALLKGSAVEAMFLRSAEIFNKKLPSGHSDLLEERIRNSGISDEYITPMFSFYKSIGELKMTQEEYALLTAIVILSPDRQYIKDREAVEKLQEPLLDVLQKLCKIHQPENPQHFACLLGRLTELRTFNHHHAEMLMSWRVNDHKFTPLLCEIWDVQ

O=C1CCCC(=O)O1
not listed: [12] | [13] | [14] | [15] | [16] | [17] | [18] | [19]
inactive: all other assays above

O=c1c2ccccc2oc2ccccc12
inactive: [1] | [2] | [3] | [4] | [5] | [6] | [12] | [10] | [11]

Cc1cccc(N(C)C(=S)Oc2ccc3ccccc3c2)c1
active: [2] 9.03 µM | [3] 1.11 µM | [13] 3.78 µM | [17] 44.1 µM
not listed: [6] | [7] | [18] | [19]
inactive: all other assays above

CC(=O)OCCC1CCCCC1
inactive: [1] | [2] | [3] | [4] | [5] | [6] | [15] | [7] | [8] | [11]

CCOC(=O)CC
not listed: [6] | [12] | [13] | [15] | [16] | [18] | [19]
inactive: all other assays above

C=C1C2CCC(C2)C1(C)C (centres undefined)
inactive: [1] | [2] | [3] | [4] | [5] | [6] | [18] | [19] | [17] | [10]

ON(Cc1ccccc1)Cc1ccccc1
inactive: [1] | [2] | [3] | [4] | [5] | [6] | [7] | [9] | [10] | [11]

CCCCCCC1(C)CCC(=O)O1 (centres undefined)
inactive: [1] | [2] | [3] | [4] | [5] | [16] | [8] | [9] | [10] | [11]

Nc1ccc2cc3ccccc3cc2c1
active: [13] 6.94 µM
not listed: [6] | [14] | [16] | [18]
inactive: all other assays above

CCc1ccc2c(c1)C(=O)c1ccccc1C2=O
active: [3] 11.6 µM | [13] 4.61 µM
inactive: [1] | [2] | [4] | [5] | [7] | [8] | [17] | [10] | [11]

O=C1C(N(CO)C(=O)NCO)N(CO)C(=O)N1CO (centres undefined)
not listed: [7] | [8] | [13] | [14] | [18] | [19]
inactive: all other assays above

CCN(Cc1cccc(S(=O)(=O)O)c1)c1ccc(C(=C2C=CC(=[N+](CC)Cc3cccc(S(=O)(=O)[O-])c3)C=C2)c2ccccc2)cc1
active: [2] 37.4 µM
not listed: [6] | [7] | [14] | [17] | [18] | [19]
inactive: all other assays above

— PubChem BioAssay (EPA / NIEHS)
